{"source": "PubChem BioAssay", "data": [{"biological_target": "Torsin-1A (Homo sapiens) (UniProt O14656)", "sequence (O14656 whole entry, looked up)": "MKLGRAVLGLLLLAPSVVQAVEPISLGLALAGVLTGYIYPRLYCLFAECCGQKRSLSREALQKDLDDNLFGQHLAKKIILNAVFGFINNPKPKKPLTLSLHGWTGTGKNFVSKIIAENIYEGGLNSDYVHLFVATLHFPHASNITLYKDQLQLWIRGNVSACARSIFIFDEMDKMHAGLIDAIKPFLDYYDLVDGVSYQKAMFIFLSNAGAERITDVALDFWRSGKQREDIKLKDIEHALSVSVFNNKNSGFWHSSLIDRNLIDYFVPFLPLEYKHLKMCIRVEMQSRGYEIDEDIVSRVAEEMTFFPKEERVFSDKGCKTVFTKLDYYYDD", "assay": "TOR1A wild-type binding on microarray – cell lysate, small-molecule microarray, lysate, 635/667 nm, primary screen (AID 1149)", "conditions": "COS7 hTOR1A-WT lysate, 635 nm fluorescence, higher = more signal", "values": [{"compound": "CCN1C(=O)[C@@H]2[C@H]3C(=CC[C@@H]2C1=O)C1(OCCCO1)[C@H]1O[C@H]1[C@H]3O", "composite z-score": 0.616}, {"compound": "CCOC(=O)[C@H](Cc1ccccc1)NC(=O)CCC1CC(OC(=O)NCCc2ccc(F)cc2)CC2(CCCC(COC(=O)NCCc3ccccc3OC)O2)O1", "note": "(stereo partly specified)", "composite z-score": 0.196}, {"compound": "CCOC(=O)NN=C1C[C@@H](O)[C@@H](O)[C@@H]2[C@@H]3C(=O)N(c4cccc(Oc5ccccc5)c4)C(=O)[C@@H]3CC[C@H]12", "composite z-score": 0.933}, {"compound": "CCCCC#C[C@@H]1C=C[C@H](Oc2ccc(C(=O)OC)cc2)[C@@H](COC(=O)OCC)O1", "composite z-score": 0.346}, {"compound": "CCCNC(=O)OC[C@H]1O[C@H](CCON=C(C)CCN2CCc3nc(CC)c(CC)cc3C2)C=C[C@@H]1Oc1ccc(OC)cc1", "composite z-score": 0.686}, {"compound": "CCC1=NOC(CCC2CC(OC(=O)NCc3cccc4c3OCO4)CC3(CCCC(COC(=O)NCCc4ccccc4OC)O3)O2)C1", "note": "(stereo unspecified)", "composite z-score": -0.0106}, {"compound": "CO[C@@H]1COC(=O)CC=C[C@H](C)[C@H](OC)COC(=O)[C@H](C)NC(=O)CC=C[C@H]1C", "composite z-score": 1.57}, {"compound": "C#CCCCON=C1C[C@@H](O)[C@@H](O)[C@@H]2[C@@H]3C(=O)N(C(C)(C)C)C(=O)[C@@H]3CC[C@H]12", "composite z-score": -0.309}, {"compound": "CCOC(=O)[C@H](Cc1ccccc1)NC(=O)CCC1CC(OC(=O)NCc2ccc3c(c2)OCO3)CC2(CCCC(COC(=O)NCCC(C)C)O2)O1", "note": "(stereo partly specified)", "composite z-score": 0.399}, {"compound": "COC(=O)CC=C[C@@H](C)[C@@H](C=NO[C@H](C)c1cn([C@H](CO)Cc2ccccc2)nn1)NS(=O)(=O)c1ccc(C)cc1", "composite z-score": 0.708}, {"compound": "CCN1C(=O)[C@H]2[C@H]3[C@H](O)[C@H](O)CC(=O)[C@@H]3CC[C@H]2C1=O", "composite z-score": -0.109}, {"compound": "CCO[C@H](c1cc(OC)cc([N+](=O)[O-])c1OC)[C@H](C)C=CCC(=O)OC", "composite z-score": 0.636}, {"compound": "COC(=O)[C@H](C)NC(=O)CCC1CC(OC(=O)NCCc2ccc(F)cc2)CC2(CCCC(COC(=O)NCc3cccc(C(F)(F)F)c3)O2)O1", "note": "(stereo partly specified)", "composite z-score": 0.818}, {"compound": "CCOC(=O)[C@H](CC(C)C)NC(=O)CCC1CC(OC(=O)NCc2ccc3c(c2)OCO3)CC2(CCCC(COC(=O)NCc3cccc(C(F)(F)F)c3)O2)O1", "note": "(stereo partly specified)", "composite z-score": 0.175}, {"compound": "COC(=O)[C@H](C)NC(=O)CCC1CC(OC(=O)NCc2ccc3c(c2)OCO3)CC2(CCCC(COC(=O)NCc3cccc(C(F)(F)F)c3)O2)O1", "note": "(stereo partly specified)", "composite z-score": 0.703}, {"compound": "C[C@@H](c1ccccc1)N1C(=O)[C@H]2[C@H]3[C@H](O)[C@H](O)CC(=NO[C@@H]4O[C@H](CO)[C@@H](O)[C@H](O)[C@H]4O)[C@H]3CC[C@H]2C1=O", "composite z-score": 0.225}, {"compound": "CCc1cc2c(nc1CC)CCN(CCC(C)=NO[C@H](C)c1cn([C@H](CO)Cc3ccccc3)nn1)C2", "composite z-score": 1.49}, {"compound": "O=C1C[C@@H](O)[C@@H](O)[C@@H]2[C@@H]3C(=O)N(Cc4ccccc4)C(=O)[C@@H]3CC[C@@H]12", "composite z-score": 0.498}, {"compound": "COc1ccc(O[C@H]2C=C[C@@H](c3ccccc3)O[C@@H]2CON=CC[C@@H]2C=C[C@H](OC(C)=O)[C@@H](COC(C)=O)O2)cc1", "composite z-score": -0.107}, {"compound": "Cc1ccc(S(=O)(=O)n2c3ccccc3c3nnc(C(=O)c4ccccc4)nc32)cc1", "composite z-score": 0.0855}, {"compound": "CCCNC(=O)OC[C@H]1O[C@H](CCON=C(C)CCC(=O)OC[C@H]2O[C@H](c3ccccc3)C=C[C@@H]2Oc2ccc(OC)cc2)C=C[C@@H]1Oc1ccc(OC)cc1", "composite z-score": -0.694}, {"compound": "COC(=O)CC=C[C@@H](C)[C@H](OCc1cccc(-c2ccccc2)c1)C1CCCCC1", "composite z-score": 0.439}, {"compound": "O=C(NN=C1C[C@@H](O)[C@@H](O)[C@@H]2[C@@H]3C(=O)N(Cc4ccccc4)C(=O)[C@@H]3CC[C@@H]12)OCc1ccccc1", "composite z-score": 0.815}, {"compound": "COc1ccc(COC(=O)NN=C2C[C@@H](O)[C@@H](O)[C@@H]3[C@@H]4C(=O)N(Cc5ccccc5)C(=O)[C@@H]4CC[C@H]23)cc1", "composite z-score": -0.429}, {"compound": "COc1ccc(O[C@H]2C=C[C@@H](c3ccccc3)O[C@@H]2CON=C(C)CCC(=O)OC[C@H]2O[C@H](c3ccccc3)C=C[C@@H]2Oc2ccc(OC)cc2)cc1", "composite z-score": -2.42}, {"compound": "CCCNC(=O)OC[C@H]1O[C@H](CCON=Cc2ccc(C(=O)N3[C@H](c4ccc(C)cc4)[C@@H](C)CC[C@H]3C(=O)OC)cc2)C=C[C@@H]1Oc1ccc(OC)cc1", "composite z-score": 0.436}, {"compound": "CCOC(=O)CCN1C(=O)[C@H]2[C@H]3[C@H](O)[C@H](O)CC(=NNC(=O)OCc4ccccc4)[C@@H]3CC[C@H]2C1=O", "composite z-score": 0.701}, {"compound": "C[C@@H](c1ccccc1)N1C(=O)[C@H]2[C@H]3[C@H](O)[C@H](O)CC(=NOCc4ccccc4)[C@H]3CC[C@H]2C1=O", "composite z-score": -0.0911}, {"compound": "COC(=O)CC=C[C@@H](C)[C@@H](C=NOC[C@@H](O)[C@H]1O[C@@H]2OC(C)(C)O[C@@H]2[C@H]1O)NS(=O)(=O)c1ccc(C)cc1", "composite z-score": 0.92}, {"compound": "O=C(NN=C1C[C@@H](O)[C@@H](O)[C@@H]2[C@@H]3C(=O)N(C4CCCCC4)C(=O)[C@@H]3CC[C@H]12)OCc1ccccc1", "composite z-score": 0.118}, {"compound": "Cc1cc2c(nc1C)CCCCN2CC(C)ON=C[C@@H](C)[C@H](OCc1ccccc1)C(C)C", "note": "(stereo partly specified)", "composite z-score": -3.92}, {"compound": "CCOC(=O)[C@H](CC(C)C)NC(=O)CCC1CC(OC(=O)NCc2cccc3ccccc23)CC2(CCCC(COC(=O)NCCC(C)C)O2)O1", "note": "(stereo partly specified)", "composite z-score": -0.0418}, {"compound": "CC(C)CON=C1C[C@@H](O)[C@@H](O)[C@@H]2[C@@H]3C(=O)N(C[C@@H]4CCCO4)C(=O)[C@@H]3CC[C@@H]12", "composite z-score": -0.25}, {"compound": "C=CC[C@@H]1C=C[C@H](ON=C(C)CCC(=O)OC[C@H]2O[C@H](c3ccccc3)C=C[C@@H]2Oc2ccc(OC)cc2)[C@@H](CO)O1", "composite z-score": -0.957}, {"compound": "CO[C@@H]1COC(=O)CC=C[C@@H](C)[C@@H]2C=C[C@H](O)[C@@H](COC(=O)CC=C[C@H]1C)O2", "composite z-score": 2.58}, {"compound": "COC(=O)[C@H](C)NC(=O)CCC1CC(OC(=O)NCc2cccc3ccccc23)CC2(CCCC(COC(=O)NCC(c3ccccc3)c3ccccc3)O2)O1", "note": "(stereo partly specified)", "composite z-score": 0.113}]}]}
